# Screens (PubChem BioAssay)
# The list is not random: actives were taken first. Their share in the collection is about 19%.
# uPA surface inh = inhibitors of cell surface uPA generation; Potency, µM (top dose mostly 38.3 µM), for inactives: at the top dose activity change, negative = inhibition, usual class: inhibitors; 330,000 compounds, 0.31% hits; cell surface uPA generation assay, qHTS; active means well fitted inhibition curve with a large enough effect; inconclusive means small, poorly fitted or top-dose-only effect; inactive means no such curve, though single readings can be large or run the other way; tested in mouse RAW 264.7 cells; further: potency means the concentration at half of the fitted maximal effect; nearly all actives have a fitted effect of over 55% in size
# HT1080-NT tox = kills 2HG-producing HT-1080-NT fibrosarcoma cells; HT-1080-NT fibrosarcoma viability, CellTiter-Glo ATP luminescence, 48 h; Potency, µM (top dose mostly 46.1 µM), inactives show at the top dose activity, negative = less viability, usual class: cytotoxic; 360,000 compounds, 1.6% hits;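 further: NT is the 2HG producing partner of a matched IDH1 knockdown line; potency means the concentration at half of the fitted maximal effect; 0% = DMSO-treated cells and -100% = media-only wells without cells; nearly all actives have a fitted effect of over 55% in size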
#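 Toxicity toward the 2HG-producing NT line was scored as %Activity, normalised to DMSO and no-cell wells, from CellTiter-Glo luminescence after 48 hours' treatment.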
# TDP1 cell noCPT = qHTS for Inhibitors of human tyrosyl-DNA phosphodiesterase 1 (TDP1): qHTS in cells in absence of CPT; DT40 Tdp1-/- hTDP1 cells, no CPT, ATP luminescence, 48 h; Potency, µM (top dose mostly 46.2 µM), without a hit: top-dose activity change, negative = growth inhibition, most hits filed as inhibitors; 420,000 compounds, 15% hits; AID 686978, 2013; further: potency means the concentration at half of the fitted maximal effect; nearly all actives have a fitted effect of over 55% in size
#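 Seeded 400 DT40-hTDP1 cells/well (vehicle DMSO, no 20 nM CPT); pinned compounds; ≥48 hr at 37 °C; CellTiter-Glo luminescence as viability measure.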
# IL1B secr inh = inhibitors of inflammasome signaling (IL-1 beta secretion) | AID 743279 | activity change, % at 57.5 µM | THP-1 LPS/ATP IL-1B secretion, AlphaLISA, 16 h; hits give low values | 360,000 compounds, 4.7% hits; in the data active means activity change below about -50%; inconclusive means mostly about -30% to -49%
#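 THP-1 cells pretreated 1 hr with compounds (up to 57.5 uM final), then stimulated with LPS (250 ng/mL final) plus ATP (1.25 mM final); secreted IL-1B measured by AlphaLISA after 16 hr, decreased signal indicating inhibition.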
# HT1080 IDH1KD tx = kills HT-1080 cells with IDH1 knockdown. HT-1080 IDH1 knockdown viability, ATP luminescence, 48 h. Potency, µM (highest dose often 46.1 µM), inactives show at the highest dose activity, negative = toxicity, usual class: cytotoxic. 360,000 compounds, 2% hits. AID 686971;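 further: potency means the concentration at half of the fitted maximal effect; 0% = DMSO wells and -100% = cell-free medium wells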
#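 HT-1080-IDH1KD cells (IDH1 knocked down), 750/well in RPMI with 5% FBS, treated with compound 48 h at 37 degrees C. Viability by CellTiter-Glo luminescence, normalised to DMSO and no-cell wells; concentration-response curves classed.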
# DT40 TDP1 CPT = DT40-hTDP1 cell growth loss with CPT | chicken DT40 Tdp1-/-;hTDP1 cells + 20 nM CPT, ATP luminescence, 48 h | Potency, µM (doses to about 46.2 µM), for the others: at the highest dose activity change, negative = growth inhibition, most hits filed as inhibitors | 420,000 compounds, 12% hits | AID 686979; further: potency means the concentration at half of the fitted maximal effect; nearly all actives have a fitted effect of over 55% in size
#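 Cell growth measured by CellTiter-Glo luminescence after a minimum 48 h, 37 C compound exposure with 20 nM CPT in Tdp1-knockout DT40 cells stably expressing hTDP1, seeded 400/well; qHTS titration format.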
# Starred values were filed as active, the others as inactive; ? = inconclusive; . = not tested or not shown; [ ] = another dose, or the depositor's remark. Unless noted, the call rests on the fitted dose curve; in most records, active means well fitted curve in the direction sought with a large enough effect; inconclusive means small, poorly fitted or top-dose-only effect, or another doubt; inactive means no such curve, though single readings can be large; an effect the other way counts as inactive or inconclusive. Unless noted, on the % scale 0 is the no-effect control and ±100 the full control effect.
SMILES,uPA surface inh,HT1080-NT tox,TDP1 cell noCPT,IL1B secr inh,HT1080 IDH1KD tx,DT40 TDP1 CPT
N#C/C(=C\c1ccc(N2CCOCC2)c([N+](=O)[O-])c1)c1nc2ccccc2[nH]1,-9.5%,-10.3%,14.6µM*,-103.9*,-6.0%,25.9µM*
CC1(C(=O)Nc2ccc3c(c2)OCCO3)CSCC(=O)N1Cc1ccco1 (centres undefined),.,19.1%,-4.5%,2.3,22.6%,-27.4%
CC(Sc1nc2ccccc2c(=O)n1C)C(=O)N(C)C1CCCCC1 (centres undefined),?,-20.4%,7.31µM*,3.4,?,10.3µM*
OC(c1cc(C(F)(F)F)nc2c(Cl)cc(Cl)cc12)C1CCCCN1 (centres undefined),2.3%,?,?,-89.2*,?,18.4µM*
Cc1cnc(C(=O)OCC(=O)Nc2cc(-c3ccccc3)nn2-c2ccccc2)cn1,14.5%,10.0%,2.6%,-26.8,4.9%,2.3%
Cc1cc(C)c2cc(CN(Cc3ccc4c(c3)OCO4)Cc3nnnn3Cc3ccco3)c(=O)[nH]c2c1,-8.5%,-18.9%,?,-61.8*,-17.7%,?
CC1CCN(S(=O)(=O)c2ccc3nc(NCc4ccc(N(C)C)cc4)ccc3c2)CC1,.,.,11.6µM*,.,.,23.1µM*
CCOc1ccc(N2CC(NC(=O)c3ccc4c(c3)OCO4)CC2=O)cc1 (centres undefined),.,.,-10.4%,.,.,-14.0%
CC(=O)Nc1ccc(C(=O)N2CCCC(c3cc(C(=O)NCc4ccc(F)cc4)no3)C2)cc1 (centres undefined),.,-7.2%,?,-19.3,-8.2%,?
O=C1Nc2ccc(Br)cc2C1=C1CCCCC1,-5.8%,?,23.1µM*,29.0,16.4µM*,?
CC1=NN(C(=O)c2ccc(Cn3cc([N+](=O)[O-])cn3)cc2)C(O)(C(F)(F)F)C1 (centres undefined),3.4%,4.4%,3.66µM*,10.6,5.1%,1.84µM*
CCC(C)[C@H]1CN=C(N)N1CCCc1cc(OC)c(OC)c(OC)c1 (some centres undefined),1.7%,-1.4%,-18.7%,-1.1,0.7%,-10.0%
O=C1c2ccc(-c3ccc4c(c3)C(=O)N(CCO)C4=O)cc2C(=O)N1CCO,9.3%,0.0%,6.0%,0.0,7.2%,5.5%
O=C(c1ccc([N+](=O)[O-])cc1)N1CCN(Cc2ccccc2[N+](=O)[O-])CC1,1.2%,-10.8%,?,-26.8,-15.0%,?
Cc1ccc(C2=NN(CC(=O)NC(C)c3ccccc3)C(=O)CC2)cc1 (centres undefined),.,.,-3.9%,.,.,-7.7%
Cc1nccn1CC(=O)N/N=C/c1cccc(O)c1,0.3%,11.7%,-10.1%,13.6,12.0%,-21.2%
Cc1c(Cl)cccc1NC(=S)N1CCN(S(=O)(=O)c2cccs2)CC1,-2.1%,14.4%,-1.3%,18.0,2.6%,-1.7%
O=C(CSc1cn(CC(=O)N2CCCCC2)c2ccccc12)Nc1ccccc1,.,.,?,.,.,-2.8%
COc1ccccc1-c1cnc(C(O)c2cc(C)c(OC)c(C)c2)[nH]1 (centres undefined),.,?,23.1µM*,16.8,?,23.1µM*
Cc1cc(N2CCOCC2)nc2ccc(NC(=S)NCCN(C)C)cc12,2.0%,-19.2%,-1.2%,-8.8,0.0%,-1.2%
COc1ccccc1N(CC(O)COc1ccc(C)cc1)S(=O)(=O)c1ccccc1 (centres undefined),12.2%,4.3%,?,-93.3*,-2.4%,-4.6%
COc1ccc(-c2nc3ccc(C(=O)NCCCN4CCOCC4)cc3nc2-c2ccc(OC)cc2)cc1,13.6%,-16.4%,23.1µM*,-7.8,-9.6%,?
CC(C)Cc1nnc(NC(=O)CCC(=O)N2CCN(c3ccccc3)CC2)s1,-49.4%,-0.8%,-3.2%,-7.8,-2.5%,-24.9%
FC(F)(F)C(F)(F)C(F)(F)C(F)(F)C(F)(F)F,.,.,-9.0%,.,.,-6.7%
COc1ccc(Nc2nc(N3CCCCC3)nc3ccccc23)c(OC)c1,-7.7%,?,?,-62.4*,?,?
SMILES,uPA surface inh,HT1080-NT tox,TDP1 cell noCPT,IL1B secr inh,HT1080 IDH1KD tx,DT40 TDP1 CPT
CN(CC1CCCN(CCc2cccc(C(F)(F)F)c2)C1)C(=O)c1ccco1 (centres undefined),1.1%,-1.9%,-25.0%,11.3,-2.4%,-25.1%
CN(C)Cc1csc(Nc2ccc(C(=O)c3ccccc3)cc2)n1,.,-7.7%,?,-28.4,-29.2%,18.4µM*
Nc1ccccc1C(=O)C[C@H](N)C(=O)O,10.1%,3.1%,-11.7%,8.1,-2.5%,-2.8%
CCc1ccc(OCc2ccccc2C(=O)Nc2ccc3nc(C)cc(N)c3c2)cc1,.,.,3.16µM*,.,.,5.01µM*
Cc1ccc(C(=O)N/C(=C\c2cn(C)c3ccccc23)C(=O)NCCCN2CCOCC2)cc1,-1.0%,-11.0%,-4.4%,-2.6,-12.7%,8.5%
CN(CC(=O)Nc1cccc(F)c1)C(=O)c1ccc(COc2ccccc2)cc1,-10.6%,25.9µM*,?,?,-20.9%,?
CCCCNC(=O)C(NC(=O)c1cccnc1OC)C(=O)c1ccccc1 (centres undefined),.,10.2%,-6.4%,-13.9,12.5%,-12.3%
CCC1Oc2ccc(C)cc2N(CC(=O)N(Cc2cccnc2)Cc2cccc(F)c2)C1=O (centres undefined),6.2%,-14.1%,?,-11.6,-9.6%,18.4µM*
CS(=O)(=O)Cc1ccc(C(=O)N(CCc2ccccc2)Cc2ccccc2)cc1,-2.8%,18.8%,?,-25.9,0.1%,?
CCOC(=O)C1(C)CCN1C(=O)c1ccc(C(C)(C)C)cc1 (centres undefined),.,-0.2%,20.6µM*,2.6,10.4%,16.4µM*
CCn1c(=O)c([N+](=O)[O-])c(NCCc2ccccc2)c2ccccc21,-5.0%,-14.1%,?,?,-19.4%,?
O=c1nc2s/c(=C\c3ccc(-c4ccccc4[N+](=O)[O-])o3)c(=O)n2nc1-c1ccccc1,4.3%,-5.5%,-6.8%,13.0,0.3%,2.0%
O=C1[C@@H](Oc2ccccc2)[C@@H](c2ccccc2)N1c1ccccc1,4.3%,2.7%,-27.2%,3.7,6.4%,-18.6%
CC(C)Oc1ccc(S(=O)(=O)N2CCOCC2)cc1NC(=O)CC1CCCC1,14.8%,-1.8%,?,-15.3,-1.7%,?
COc1cccc(-c2nc(SCC(=O)Nc3ccc4c(c3)OCCO4)c(-c3ccccc3)[nH]2)c1,.,.,18.4µM*,.,.,23.1µM*
COC(=O)COc1cccc(-n2cnnn2)c1,.,-2.9%,3.4%,18.8,8.3%,13.4%
O=c1c2cccnc2[nH]c(=S)n1CCCN1CCN(c2ccccc2F)CC1,3.9%,6.7%,?,3.7,4.5%,?
COc1cc2c(cc1OC)CN(C(=O)/C=C/c1cccs1)CC2,3.16µM*,7.31µM*,1.03µM*,0.0,4.11µM*,1.46µM*
C=C1CC2(OC1=O)c1ccccc1CCc1ccccc12,-10.1%,?,2.91µM*,-102.0*,5.8µM*,4.61µM*
c1ccc(-c2ccc(-c3cnc4n3CCCCC4)cc2)cc1,2.6%,?,18.4µM*,?,?,?
